Data published in PubChem BioAssay AID504462 (Sanford-Burnham Center for Chemical Genomics, 2011).
The whole screen tested about 340,000 compounds, of which about 1,700 (0.5%) were called active. This excerpt belongs to a sample that is enriched for actives. A number with no mark means an inactive call. No stated cut-off is given here; in the data, active means inhibition above about 40%; inactive means the rest.

biological target: Cysteine protease ATG4B (Homo sapiens) (UniProt Q9Y4P1); assay: ATG4B protease inhibitors, primary screen, biochemical, fluorescence, uHTS (AID 504462); settings: ATG4B cleavage of LC3-PLA2, NBD-HPC fluorescence, 1 h; at 8.33 µM; hits give high values
Sequence (Q9Y4P1 whole entry, looked up): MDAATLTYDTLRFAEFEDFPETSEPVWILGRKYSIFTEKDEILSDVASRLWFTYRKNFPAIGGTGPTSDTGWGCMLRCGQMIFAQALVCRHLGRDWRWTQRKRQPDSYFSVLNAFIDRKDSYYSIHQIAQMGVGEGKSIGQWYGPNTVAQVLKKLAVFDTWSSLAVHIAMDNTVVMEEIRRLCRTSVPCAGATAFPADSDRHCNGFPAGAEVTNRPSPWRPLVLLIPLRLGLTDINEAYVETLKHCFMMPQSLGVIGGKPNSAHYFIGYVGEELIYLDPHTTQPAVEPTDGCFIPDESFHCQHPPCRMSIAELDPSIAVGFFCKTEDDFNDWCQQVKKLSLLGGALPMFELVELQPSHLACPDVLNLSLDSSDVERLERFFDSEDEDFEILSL

Question: For Cc1cc(OCc2cc(C(=O)O)oc2C)c2c3c(c(=O)oc2c1)CCCC3, which inhibition is on record?
Answer: 48.7% (active)

Question: Which inhibition does the source give for COC(=O)COc1cc(C)cc2oc(=O)c3c(c12)CCCC3 here?
Answer: -8.24%

Question: For CCN1CCN(C(=O)Cc2coc3cc(C)cc(C)c23)CC1, which inhibition is on record?
Answer: -5.73%

Question: How did the inhibition turn out when CCOC(=O)C1(CCc2ccccc2)CCN(Cc2ccco2)CC1 was run?
Answer: -6.2%

Question: For CC(Cc1ccccc1)NCCC(c1ccccc1)c1ccccc1 (stereo not given), which inhibition is on record?
Answer: -1.23%
